The source of these data is PubChem BioAssay AID1259418 (Broad Institute, 2018).

The assay in a line: T. gondii growth inhibition with IFN-gamma, dose response, cell-based, ME49Luc, HeLa, luciferase, 72 h (AID 1259418). Conditions: T. gondii ME49Luc in IFN-y HeLa, hits give low values, -100% = high-dose IFN-γ control wells.

Among all 3,400 compounds or so, about 840 (25%) were called active. Another 11% or so got no clear call; they are omitted. These entries were drawn from the full list. Potency and affinity values are given separately. A number with no mark means an inactive call.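 How the source made its calls: active means fitted half-maximal concentration of signal decrease at or below twice the sample's top tested concentration; inconclusive means flat curve between -70 and -30 percent, or poor fit; inactive means flat within 30 percent, signal rise, or potency above limit.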

In the case of `CCOc1ccc(-c2nc(CN3CCN(C(=O)Nc4cc(C)ccc4C)CC3)c(C)o2)cc1`, where the note is “at 19.5 µM unless noted”, the max activity is -22.4%.
With `Cc1nc(OCC(=O)Nc2ccccc2Cl)c2ccccc2n1`, the max activity (at 19.5 µM unless noted) is 28.8% [at 0.35 µM].
With `CCc1nc(OCC(=O)Nc2cc(OC)cc(OC)c2)c2ccccc2n1`, the max activity (at 19.5 µM unless noted) was 14.7% [at 0.68 µM].
As to `COc1ccc(-c2nc(Cn3nnc(-c4nc(-c5cccnc5)no4)c3C)c(C)o2)cc1`, the max activity (at 19.5 µM unless noted) was 6.33% [at 5 µM].
Turning to `Cc1nc(OCC(=O)Nc2cccc(C)c2C)c2ccccc2n1`, the max activity (at 19.5 µM unless noted) is 9.02% [at 0.16 µM].
As for `Cc1nc(CCNC(=O)[C@H]2CCCN2S(=O)(=O)c2ccc(F)cc2)cs1`, the max activity (at 19.5 µM unless noted) is 18.1% [at 1.35 µM].
Still for that read-out and setting: in the case of `O=C(NCCc1csc(-c2ccccc2)n1)[C@H]1CCCN1S(=O)(=O)c1cccc(F)c1` it was -25.4% [at 1.35 µM]; in that of `Cc1c(S(=O)(=O)N2CCC[C@@H]2C(=O)NCCc2csc(-c3ccccc3)n2)cnn1C(F)F`, 5.67% [at 2.6 µM].
As for `Cc1nc(CCNC(=O)[C@H]2CCCN2S(=O)(=O)c2ccccc2C)cs1`, the max activity (at 19.5 µM unless noted) was 12.4% [at 10 µM].
On to `Cc1nc(CCNC(=O)[C@H]2CCCN2S(=O)(=O)c2ccc(Cl)cc2)cs1`, for which the max activity (at 19.5 µM unless noted) is 23.5% [at 0.16 µM].
On to `Cc1ccc(S(=O)(=O)N2CCC[C@@H]2C(=O)NCCc2csc(C)n2)cc1`, for which, for the setting “at 19.5 µM unless noted”, the max activity was 7.86% [at 10 µM].
Take `Cc1nc(CCNC(=O)[C@H]2CCCN2S(=O)(=O)c2ccc(C)c(C)c2)cs1`: for the setting “at 19.5 µM unless noted”, the max activity was 15.2% [at 10 µM].
`CCc1ccc(S(=O)(=O)N2CCc3nc(-c4cccc(OC)c4)sc3C2)cc1`: under “at 19.5 µM unless noted”, the max activity is -5.58% [at 5 µM].
For the compound `Cc1cccc(-n2ncc3c(NC4CCCCCCCCCCC4)ncnc32)c1`, the max activity (at 19.5 µM unless noted) was 22.5% [at 10 µM].
Same read-out and setting: in the case of `CCOC(=O)c1cccc(NC(=O)Nc2ccc(-c3nc(-c4ccccc4)co3)cc2)c1` it was 14.5% [at 0.16 µM]; in that of `COc1ccccc1-c1nc(Cn2nnc(-c3nc(-c4ccc(F)cc4)no3)c2C)c(C)o1`, 9.82% [at 0.16 µM].
Consider `CS(=O)(=O)N1CCO[C@@H]2CN(C(=O)Cc3ccccn3)CC[C@H]2C1`, for which the max activity (at 19.5 µM unless noted) is -7.92% [at 0.3 µM].
Take `COc1ccc(-c2nc(Cn3nnc(-c4nc(-c5ccc(OC(C)C)cc5)no4)c3C)c(C)o2)cc1`: the max activity (at 19.5 µM unless noted) was 11.3% [at 0.35 µM].
For the compound `COc1cccc(NC(=O)Nc2ccc(-c3nc(-c4cccc(Br)c4)co3)cc2)c1`, for the setting “at 19.5 µM unless noted”, the max activity is 13.3%.
On to `Cc1ccc(C(=O)Nc2c(C(=O)N3CCCC3)[nH]c3ccc(C)cc23)cc1`, for which, under “at 19.5 µM unless noted”, the max activity is 49.7% [at 10 µM].
With `CCC(C)NC(=O)Cn1c(=O)c(S(=O)(=O)c2ccccc2)cc2cc(C)ccc21` (stereo not drawn), the max activity (at 19.5 µM unless noted) is -4.98% [at 10 µM].
As for `CCc1ccc(S(=O)(=O)N2CCC[C@@H]2C(=O)NCCc2csc(C)n2)cc1`, the max activity (at 19.5 µM unless noted) was -9.49% [at 0.35 µM].
In the case of `Cc1cc(C)cc(C(=O)N2CCC[C@@H]2C(=O)NCCc2csc(-c3ccccc3)n2)c1`, the max activity (at 19.5 µM unless noted) was -12.7%.
On to `Cc1nc(CCNC(=O)[C@H]2CCCN2S(=O)(=O)c2ccc(Cl)s2)cs1`, for which the max activity (at 19.5 µM unless noted) was 12.6% [at 0.16 µM].
Still for that read-out and setting: in the case of `CC(C)(C)c1ccc(S(=O)(=O)N2CCC[C@@H]2C(=O)NCCc2csc(-c3ccccc3)n2)cc1` it was -14.7% [at 0.16 µM]; in that of `O=C(NCCc1csc(-c2ccccc2)n1)[C@H]1CCCN1S(=O)(=O)c1cccc(Cl)c1`, -25.7%; in that of `Cc1cc(C)c(S(=O)(=O)N2CCC[C@@H]2C(=O)NCCc2csc(-c3ccccc3)n2)cc1C`, -22.5%.
The same measure, in the same setting: next, `COc1ccc(CNC(=O)Nc2ccc(-c3nc(-c4ccc(C)cc4C)co3)cc2)cc1`: 20.3% [at 1.35 µM].
`Cc1oc(-c2ccccc2)nc1CSc1nc2c(c(=O)[nH]1)CN(Cc1ccc(F)cc1)CC2`: the max activity (at 19.5 µM unless noted) was 22.6% [at 0.35 µM].
`Cc1ccc(-c2coc(-c3ccc(NC(=O)C4CCCCC4)cc3)n2)cc1`: under “at 19.5 µM unless noted”, the max activity was 55.5%.
Take `Cc1ccc(-c2coc(-c3ccc(NC(=O)c4cccc(C)c4)cc3)n2)cc1`: the max activity (at 19.5 µM unless noted) was 70.3% [at 10 µM].
`Cc1ccc(-c2nc(Cn3nnc(-c4nc(-c5ccccc5Br)no4)c3C)c(C)o2)cc1`: the max activity (at 19.5 µM unless noted) was -6.98% [at 5 µM].
`Cc1ccccc1C(=O)N1CSC[C@@H]1C(=O)NCCc1csc(-c2ccccc2)n1`: the max activity (at 19.5 µM unless noted) is -16.3%.
Regarding `COc1ccccc1-c1noc(C2CCCN2C(=O)Cc2c[nH]c3ccccc23)n1` (stereo not drawn), the max activity (at 19.5 µM unless noted) is -7.96% [at 0.35 µM].
Still for that read-out and setting: next, `COc1ccccc1-c1noc(C2CCCN2C(=O)c2ccc3cc[nH]c3c2)n1` (stereo not drawn): 14.5% [at 10 µM]; `CCn1nccc1C(=O)Nc1ccc2c(c1)CCC(=O)N2C`: 24.4%; `COC[C@@H]1CN(CC2CC2)C[C@@]12CCN(CCc1ccccc1)C2`: -8.78% [at 2.6 µM].
As to `CCOC(=O)C1CCN(c2nc(-c3ccc(Cl)cc3)nc3ccccc23)CC1`, the max activity (at 19.5 µM unless noted) is 17% [at 0.35 µM].
On to `CCOC(=O)CSc1nc(NCc2ccc(Cl)cc2)c2ccccc2n1`, for which the max activity (at 19.5 µM unless noted) is 29.6%.
Turning to `O=C(Cn1c(=O)c(S(=O)(=O)c2ccccc2)cc2ccccc21)NCc1ccccc1`, the max activity (at 19.5 µM unless noted) was -8.55% [at 2.6 µM].
For the compound `O=C(NC1CCCC1)N1[C@@H]2CNC[C@H]1C2c1ccc(-c2cccnc2)cc1` (stereo partly drawn), the max activity (at 19.5 µM unless noted) is 19.4%.
With `c1ccc(-c2ccc([C@H]3[C@H]4CNC[C@@H]3N4Cc3cc(-c4ccccc4)on3)cc2)cc1`, the max activity (at 19.5 µM unless noted) was 49.3% [at 10 µM].
`Cc1ccc2c(c1)cc(S(=O)(=O)c1ccccc1)c(=O)n2CC(=O)NC(C)C`: the max activity (at 19.5 µM unless noted) was -9.24% [at 0.16 µM].
Turning to `O=C(Nc1ccc(-c2nc(-c3cccc(Br)c3)co2)cc1)Nc1ccccc1F`, the max activity (at 19.5 µM unless noted) was 6.98%.
On the same count and under the same terms, next, `COc1ccccc1-c1nc(Cn2nnc(-c3nc(-c4cccnc4)no3)c2C)c(C)o1`: 10.3% [at 0.16 µM]; `Cc1ccc2c(c1C)-n1cccc1C1(CCN(C(=O)C3CCCCC3)CC1)N2`: -20.8% [at 0.16 µM]; `Cc1ccc(C(=O)N2CCC3(CC2)Nc2ccc(Cl)cc2-n2cccc23)cc1`: 8.29% [at 0.35 µM].
On the same count and under the same terms, next, `O=C(CC1CCCC1)N1CCC2(CC1)Nc1ccc(Cl)cc1-n1cccc12`: -10.7% [at 0.16 µM]; `O=C(c1ccc(Cl)cc1)N1CCC2(CC1)Nc1ccc(Cl)cc1-n1cccc12`: -6.42% [at 0.35 µM].
Take `O=C(CC1CCCCC1)N1CCC2(CC1)Nc1ccc(Cl)cc1-n1cccc12`: for the setting “at 19.5 µM unless noted”, the max activity was 7.76% [at 0.35 µM].
On to `CCC(CC)C(=O)N1CCC2(CC1)Nc1ccc(Cl)cc1-n1cccc12`, for which the max activity (at 19.5 µM unless noted) was 9.15% [at 0.68 µM].
As to `COc1ccc(CC(=O)N2CCC3(CC2)Nc2ccc(Cl)cc2-n2cccc23)cc1`, the max activity (at 19.5 µM unless noted) is 5.66% [at 2.6 µM].
For the compound `CC(C)C(=O)N1CCC2(CC1)Nc1ccc(Cl)cc1-n1cccc12`, the max activity (at 19.5 µM unless noted) was 15.6% [at 0.68 µM].
For the compound `CCc1onc(C)c1C1CCCN1Cc1cn(CC)c2ccc(OC)cc12` (stereo not drawn), the max activity (at 19.5 µM unless noted) was -10.8% [at 0.35 µM].
As to `CSc1cccc(NC(=O)Nc2ccc(-c3nc(-c4ccccc4)co3)cc2)c1`, the max activity (at 19.5 µM unless noted) is 76%.
`Fc1ccc(F)c(CN2[C@@H]3CNC[C@H]2C3c2ccc(-c3ccncc3)cc2)c1` (stereo partly drawn): the max activity by setting is: (at 10 µM) 23.7%; (at 21 µM) 49%.
Consider `COc1ccc(CCC(=O)N2CCC3(CC2)Nc2ccc(C)c(C)c2-n2cccc23)cc1`, for which, under “at 19.5 µM unless noted”, the max activity is -4.87% [at 0.68 µM].
`O=C(CC1N=C2c3ccccc3N=C(SCc3ccccc3Cl)N2C1=O)NCc1ccc2c(c1)OCO2` (stereo not drawn): for the setting “at 19.5 µM unless noted”, the max activity is 24.9% [at 0.16 µM].
Take `Cc1ccc2[nH]cc(CCNC(=O)C3CCN(c4ccc(Cl)cc4)C3=O)c2c1` (stereo not drawn): the max activity (at 19.5 µM unless noted) is 23.3% [at 10 µM].
In the case of `CCc1ccc(N2CCC(C(=O)NCCc3c[nH]c4ccc(Cl)cc34)C2=O)cc1` (stereo not drawn), under “at 19.5 µM unless noted”, the max activity is -15.5% [at 0.16 µM].
Same read-out and setting: next, `Cc1ccccc1C(=O)N1CCC2(CC1)Nc1ccc(Cl)cc1-n1cccc12`: -3.44%; `O=C(c1ccccc1Cl)N1CCC2(CC1)Nc1ccc(Cl)cc1-n1cccc12`: 6.15% [at 1.35 µM]; `CCOc1ccc(C(=O)N2CCC3(CC2)Nc2ccc(Cl)cc2-n2cccc23)cc1`: 11.3% [at 0.68 µM].
Turning to `Cc1ccccc1C(=O)N1CCC2(CC1)Nc1ccc(C)c(C)c1-n1cccc12`, the max activity (at 19.5 µM unless noted) is -10.8% [at 5 µM].
For `CCOc1ccccc1C(=O)N1CCC2(CC1)Nc1cc(OC)ccc1-n1cccc12`, the max activity (at 19.5 µM unless noted) was 12% [at 2.6 µM].
On to `Cc1ccc2c(c1C)-n1cccc1C1(CCN(C(=O)c3ccccc3Cl)CC1)N2`, for which the max activity (at 19.5 µM unless noted) is -6.73% [at 0.35 µM].
Same read-out and setting: in the case of `Cc1ccc(-c2coc(-c3ccc(NC(=O)NCc4ccc(F)cc4)cc3)n2)c(C)c1` it was -6.17% [at 0.16 µM].
As for `CN(Cc1ccccn1)C(=O)C1=NOC2(CCN(S(=O)(=O)c3ccc(F)cc3)C2)C1` (stereo not drawn), the max activity (at 19.5 µM unless noted) was 35.3%.
`COc1ccc(-c2nc3c(s2)CN(C(=O)Nc2ccc(C)cc2Cl)CC3)cc1OC`: the max activity (at 19.5 µM unless noted) was -9.18% [at 0.35 µM].
On the same count and under the same terms, in the case of `COc1ccccc1-c1nc(Cn2nnc(-c3nc(-c4cccc(Cl)c4)no3)c2C)c(C)o1` it was 8.57% [at 0.35 µM]; in that of `NC(=O)C1(N2CCCCC2)CCN(c2ncc(NC(=O)c3ccc(F)cc3)cc2C(=O)O)CC1`, -7.63% [at 10 µM]; in that of `Cc1ccc(C)c(-c2coc(-c3ccc(NC(=O)Nc4ccc5c(c4)OCCO5)cc3)n2)c1`, 196% [at 5 µM].
